Measured values published in article PMC5540273 (PLoS ONE, 2017).
Values joined by “and” are separate entries in the source; they are usually repeats but may differ in a detail not shown here. Equal entries are not always repeated. Where two headings read alike, the source gives them in different places.

Legend:
[1] = system: KIT-autoinhibited; conditions: concentration: 1 μM, replicates: in singlicate, n = 1
[2] = system: KIT; conditions: concentration: 1 μM, replicates: in singlicate, n = 1
[3] = system: LATS1; conditions: concentration: 1 μM, replicates: in singlicate, n = 1
[4] = system: LATS2; conditions: concentration: 1 μM, replicates: in singlicate, n = 1
[5] = system: LCK; conditions: concentration: 1 μM, replicates: in singlicate, n = 1
[6] = system: LIMK1; conditions: concentration: 1 μM, replicates: in singlicate, n = 1
[7] = system: LIMK2; conditions: concentration: 1 μM, replicates: in singlicate; n = 1
[8] = system: T1, LKB1; conditions: concentration: 1 μM, replicates: in singlicate, n = 1
T1 construct: gene STK11

[9] = system: T2, LOK; conditions: concentration: 1 μM, replicates: in singlicate, n = 1
T2 construct: gene STK10

[10] = system: LRRK2; conditions: concentration: 1 μM, replicates: in singlicate, n = 1
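Further: KINOMEscan kinase panel screen.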

Row | SMILES | %Inh ([1]; 1 µM) | %Inh ([2]; 1 µM) | %Inh ([3]; 1 µM) | %Inh ([4]; 1 µM) | %Inh ([5]; 1 µM) | %Inh ([6]; 1 µM) | %Inh [7] [%] | %Inh ([8]; 1 µM) | %Inh ([9]; 1 µM) | %Inh ([10]; 1 µM) | %Inh [1] [%] | %Inh [2] [%] | %Inh [3] [%] | %Inh [4] [%] | %Inh [5] [%] | %Inh [6] [%] | %Inh [8] [%] | %Inh [9] [%] | %Inh [10] [%]
1 | Cl.Cl.Cl.Fc1ccc(-c2ncn(C3CCNCC3)c2-c2ccnc(Nc3ccccc3)n2)cc1 [SB-238039] | 2% and 0% | 12% and 0% | 17% and 16% | 0% and 12% | 69% and 32% | 13% and 0% | 0 | 55% and 23% | 35% and 2% | 27% and 0% | – | – | – | – | – | – | – | – | –
2 | COc1cc(Nc2nccc(N3CCC(NC(=O)c4cccc(NC(C)=O)c4)C3)n2)cc(OC)c1OC (stereo not shown) [GSK1379754] | – | – | – | – | – | – | 0 | – | – | – | 8 | 70 | 0 | 0 | 30 | 16 | 0 | 0 | 12
3 | CC(C)(CN)c1nc(-c2ccc(Cl)c(O)c2)c(-c2ccncc2)[nH]1.O=C(O)C(F)(F)F [SB-477794] | – | 66% and 58% | 7% and 39% | 86% and 89% | – | 0% and 2% | 0 | 0% and 31% | 99.1% and 98.2% | – | 0 | – | – | – | 99.2 | – | – | – | 0
4 | Nc1nc(-c2ccc3c(N)n[nH]c3c2)cc(N2CCCC2)n1 [GSK2227430] | – | – | – | – | – | – | 3 | – | – | – | 0 | 12 | 0 | 5 | 0 | 0 | 1 | 0 | 0
